Consider 64 compounds from PubChem BioAssay AID2314 (National Center for Advancing Translational Sciences (NCATS), 2010).

Screen size: about 300,000 compounds; about 37,000 (12%) were called active. Cut-off read from the data, not from the text of the source: active = max response mostly above about 13% (no sharp cut-off); inactive = mostly below about 14%. This excerpt belongs to a sample that is enriched for actives.

This assay is described as follows: Cycloheximide Counterscreen for Small Molecule Inhibitors of Shiga Toxin. Note: read at 38.3 µM for the half of the compounds with a filed dose; 0% is about no effect. The note with it: cell reporter, cycloheximide protein synthesis inhibition counterscreen; stronger effect = higher value.
Regarding `Cc1ccc(C)c(S(=O)(=O)N2CCCOC2CNC(=O)C(=O)NC2CCCCC2)c1` (centres undefined), the max response is 7.6% (inactive). In the case of `CCc1[nH]nc(C(=O)N2CCCC(CO)(Cc3ccc(F)cc3F)C2)c1C` (centres undefined), the max response is -3.79% (inactive).

Consider `O=C1N=C(N2CCOCC2)CS1`, for which the max response is 11.5% (inactive).

For the compound `Oc1ccc(CN2CCN(c3ncccn3)CC2)cc1`, the max response was -3.1% (inactive). As for `O=S(=O)(NC1CC1)c1ccc(Cl)cc1`, the max response was -3.78% (inactive). `Cc1ccc(/C=N/NC(=O)CNC(=O)COc2ccccc2)o1`: the max response was -7.97% (inactive). Regarding `Cc1cc(C)c(S(=O)(=O)Nc2c(C)n(C)n(-c3ccccc3)c2=O)cc1[N+](=O)[O-]`, the max response was -2.16% (inactive).

On to `C[n+]1ccc(C(=O)NCc2ccccc2)cc1`, for which the max response is -2.14% (inactive). Turning to `COc1cccc(-c2nc3cc(C)ccc3o2)c1`, the max response is 47.1% (active). As to `O=C(Nn1cnc2ccccc2c1=O)c1ccc(F)cc1Cl`, the max response is 22.9% (active). Next, `Cc1nn(CC(=O)NCC2CCCO2)c(=O)c2cc3ccccc3n12` (centres undefined): 3.06% (inactive); `COc1ccc(NC(=O)C2CCN(S(=O)(=O)c3ccc4[nH]c(=O)oc4c3)CC2)c(OC)c1`: -1.11% (inactive); `CO/N=C/CC(=O)c1ccc(OC)cc1`: 49.2% (active). In the case of `CCOc1cc(N2CCOCC2)c(OCC)cc1NC(=O)c1cc(C)nc2ccccc12` it was -1.57% (inactive); in that of `CN1CCC(CN)(N2CCN(c3ccccc3)CC2)CC1`, -3.21% (inactive); in that of `CC(NC(=O)CNC(=O)Cc1cccc2ccccc12)c1ccc(S(N)(=O)=O)cc1` (centres undefined), 4.99% (inactive). With `CCOCCc1nn2c(=O)cc(CSCC(=O)Nc3cccc(C)c3C)nc2s1`, the max response was -4.2% (inactive). For the compound `Cc1cccc2c1N(CCOc1ccccc1)C(=O)C2=O`, the max response was 8.28% (inactive).

Consider `Cc1ccc(-c2csc(N(Cc3ccco3)C(=O)c3cccs3)n2)cc1`, for which the max response is 16.7% (active). In the case of `Cn1c(=O)c2c(nc(Br)n2CCSc2nc3ccccc3o2)n(C)c1=O` it was -1.28% (inactive). For the compound `Cc1noc(C)c1-c1ccc2ncnc(NC(C)c3ccco3)c2c1` (centres undefined), the max response is 14.8% (inactive). In the case of `Cc1c(C(=O)NCc2ccccc2)cnn1-c1ccccc1`, the max response is 22.7% (inactive). Next, `Cc1ccn2cc(-c3nonc3C)cc2c1`: 11.7% (active); `Cc1ccc(Nc2c(F)c(F)c(F)c(F)c2C(=O)O)c(C)c1`: -3.03% (inactive); `CCN1CCN(c2ccc(S(=O)(=O)N3CCCCC3)cc2NC(=O)Cc2c(Cl)cccc2Cl)CC1`: 44.2% (active). In the case of `Cc1ccc(CNC(=O)Cn2c(=O)c3sccc3n(Cc3cccc([N+](=O)[O-])c3)c2=O)cc1` it was 3.82% (inactive); in that of `O=C(COc1ccc([N+](=O)[O-])cc1)Nc1ccc(N2CCCC2)cc1`, -1.27% (inactive); in that of `Cc1ccc(C2C3=C(Nc4[nH]n(-c5ccccc5)c(=O)c42)c2ccccc2C3=O)cc1` (centres undefined), -3.8% (inactive). Next, `Cn1nnnc1-c1cc(Cl)cc(Cl)c1`: 1.2% (inactive); `CCN1CCN(C(=O)c2ccccc2N(C)S(=O)(=O)c2ccc(C)cc2)CC1`: -3.44% (inactive).

For the compound `O=c1[nH]cnc(O)c1C(c1ccc(F)cc1)c1c(O)nc[nH]c1=O`, the max response is -2.78% (inactive). Regarding `CCC(C)N1C(=S)SC(C)(C)C1N(O)C(=O)NC1CCCCC1` (centres undefined), the max response is -3% (inactive). For the compound `Cc1cccc(-n2c(SCC(=O)Nc3cccc(S(=O)(=O)NC4=NCCCCC4)c3)nc3ccccc3c2=O)c1C`, the max response was -4.44% (inactive). In the case of `Cc1ccc(CS(=O)(=O)CCC(=O)NCc2ccc(F)cc2)cc1` it was -2.44% (inactive); in that of `c1ccc(-c2cc(N3CCCCC3)c3ccccc3n2)cc1`, -6.32% (inactive); in that of `c1ccc2cc3c(NCCN4CCOCC4)ccnc3cc2c1`, -2.42% (inactive). In the case of `CN(C)C(=O)Oc1ccc2c(c1)O/C(=C\c1ccccc1)C2=O` it was 44.1% (active); in that of `COc1ccc(-c2nn(-c3ccccc3)cc2/C=C2/SC(=S)N(CCCC(=O)O)C2=O)c(C)c1`, -2.33% (inactive). Consider `CC(C)=CCN1CCN(Cc2cc3ccccc3[nH]2)CC1CCO` (centres undefined), for which the max response is -3.61% (inactive). As for `COc1cc(/C=C(\C#N)c2nc3c(s2)CC(C)CC3)ccc1O` (centres undefined), the max response is 26.5% (active). Regarding `O=S1(=O)CCO[C@H]2Cc3ccccc3[C@H]2N1Cc1ccccc1`, the max response was -1.34% (inactive).

Consider `O=C(Nc1cccc(S(=O)(=O)N2CCCCC2)c1)c1ccc2c(c1)OCO2`, for which the max response was -2.46% (inactive).

For the compound `COc1ccc(NC(=O)COC(=O)c2ccc(NS(=O)(=O)/C=C/c3ccccc3)cc2)cc1`, the max response is 0.764% (inactive). As for `COc1cccc(-c2cc(C(=O)N3CCN(c4ccccc4OC)CC3)no2)c1`, the max response is 7.23% (inactive). Next, `CC(=O)c1ccc(OC(=O)N2CCOCC2)cc1`: 11.8% (inactive); `O=C1CCNCCN1[C@H](CO)Cc1ccccc1`: -1.44% (inactive). In the case of `O=C(COC(=O)/C=C/c1cn(-c2ccccc2)nc1-c1cccnc1)Nc1ccc(Cl)cc1Cl` it was 3.3% (inactive); in that of `O=C1CSC(=S)N1/N=C/c1ccc(O)c([N+](=O)[O-])c1`, 2.96% (inactive); in that of `COc1ccccc1N1CCN(/N=C\C(Br)=C\c2ccccc2)CC1`, 21.4% (inactive). In the case of `O=C(N/N=C/c1cccc([N+](=O)[O-])c1)c1ccncc1` it was 11% (active); in that of `O=C(O)CCn1cc(/C=C/C(=O)c2ccc(Cl)cc2)c(-c2cccc(Br)c2)n1`, 0.455% (inactive); in that of `CC(C)c1cc(C(=O)O)n[nH]1`, 10.8% (inactive). Take `C=C1CCN(C(CC(C)C)C(=O)NCc2cc(OC)c(OC)c(OC)c2)S(=O)(=O)c2ccccc21` (centres undefined): the max response is -2.25% (inactive). As to `COC(=O)c1ccc(C(=O)NC2CC(C)(C)Cc3c2cnn3-c2ccc(F)cc2)nc1` (centres undefined), the max response was 24.5% (active).

Take `CC(=O)NC1=NN(C(C)=O)C(C)(c2ccc(Cl)s2)S1` (centres undefined): the max response was -1.1% (inactive). For `CCOCCCN1C(=O)C2C(C(=O)Nc3ccc(OCC)cc3)C3C=CC2(O3)C1C(=O)NC1CCCCC1` (centres undefined), the max response was -3.23% (inactive). Take `Cc1cc(C)nc(Nc2n[nH]c(-c3ccccc3N)n2)n1`: the max response was 52% (active). In the case of `COc1ccc(CCNC(=O)Cc2ccc(C)cc2)cc1OC` it was 0.685% (inactive). Regarding `NC(=S)Nc1c(Cl)cccc1Cl`, the max response was 4.66% (inactive). As to `COc1ccc(C(=O)Nc2ccc(-n3nncc3C(C)(C)C)cc2)cc1`, the max response is 48% (active). `Cc1ccc(NC(=S)N(CCN2CCCCC2)Cc2ccco2)cc1C`: the max response is 6.6% (inactive). Regarding `Cc1ccc2nc(-c3ccccn3)cc(C(=O)Nc3ccc4c(c3)OCO4)c2c1`, the max response is 20.8% (inactive). For the compound `CCN(CC)CCNC(=O)c1ccc(NS(=O)(=O)c2ccc3c(c2)OCCO3)cc1`, the max response is 2.7% (inactive). On to `CCOC(=O)c1cn[nH]c1NC(=S)Nc1ccccc1`, for which the max response is 67.1% (active).
